Inconclusive results are not listed. Entries that show only a call come without a potency. Active and inactive are the calls of the source. Unless noted, calls follow the shape of the dose curve; as a rule, active = well fitted curve in the direction sought with a large enough effect in the repeat runs; inconclusive = weak or mixed curves; inactive = no such curve, though single readings can be large; an effect the other way counts as inactive or inconclusive.
Tests used:
[1] = target: Cytochrome P450 2D6 (Homo sapiens) (UniProt P10635); test: Cytochrome P450 family 2 subfamily D member 6 (CYP2D6) small molecule antagonists: luciferase biochemical (cell-free) qHTS assay (AID 1645840); also: nearly all actives have a fitted effect of over 55% in size; also: potency is read from the fitted curve at half-maximal effect
Chain of Cytochrome P450 2D6 (Homo sapiens) (P10635 whole entry, looked up): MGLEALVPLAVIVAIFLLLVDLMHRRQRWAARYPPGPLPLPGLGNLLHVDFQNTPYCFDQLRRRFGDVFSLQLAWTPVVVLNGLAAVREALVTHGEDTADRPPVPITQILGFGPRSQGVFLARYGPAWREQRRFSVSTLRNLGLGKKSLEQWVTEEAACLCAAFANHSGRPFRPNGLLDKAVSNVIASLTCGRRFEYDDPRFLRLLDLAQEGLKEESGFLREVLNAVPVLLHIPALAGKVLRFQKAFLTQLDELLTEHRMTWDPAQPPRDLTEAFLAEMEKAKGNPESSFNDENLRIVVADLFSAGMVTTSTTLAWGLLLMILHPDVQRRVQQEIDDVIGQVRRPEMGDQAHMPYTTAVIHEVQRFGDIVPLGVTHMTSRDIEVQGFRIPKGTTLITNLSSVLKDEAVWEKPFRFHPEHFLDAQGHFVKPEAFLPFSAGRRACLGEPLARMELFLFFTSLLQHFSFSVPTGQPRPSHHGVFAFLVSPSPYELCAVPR
How it was run: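 P450-Glo luminescent screen: recombinant CYP2D6 enzyme–proluciferin substrate mix preincubated with compound 10 min at room temperature, then NADPH regeneration added for 1 h at room temperature. Detection reagent added for 20 min; luciferin light read as relative luminescence units.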

[2] = target: Cytochrome P450 2C9 (Homo sapiens) (UniProt P11712); test: Cytochrome P450 family 2 subfamily C member 9 (CYP2C9) small molecule antagonists: luciferase biochemical (cell-free) qHTS assay (AID 1645842); also: nearly all actives have a fitted effect of over 55% in size; also: potency is read from the fitted curve at half-maximal effect
Chain of Cytochrome P450 2C9 (Homo sapiens) (P11712 whole entry, looked up): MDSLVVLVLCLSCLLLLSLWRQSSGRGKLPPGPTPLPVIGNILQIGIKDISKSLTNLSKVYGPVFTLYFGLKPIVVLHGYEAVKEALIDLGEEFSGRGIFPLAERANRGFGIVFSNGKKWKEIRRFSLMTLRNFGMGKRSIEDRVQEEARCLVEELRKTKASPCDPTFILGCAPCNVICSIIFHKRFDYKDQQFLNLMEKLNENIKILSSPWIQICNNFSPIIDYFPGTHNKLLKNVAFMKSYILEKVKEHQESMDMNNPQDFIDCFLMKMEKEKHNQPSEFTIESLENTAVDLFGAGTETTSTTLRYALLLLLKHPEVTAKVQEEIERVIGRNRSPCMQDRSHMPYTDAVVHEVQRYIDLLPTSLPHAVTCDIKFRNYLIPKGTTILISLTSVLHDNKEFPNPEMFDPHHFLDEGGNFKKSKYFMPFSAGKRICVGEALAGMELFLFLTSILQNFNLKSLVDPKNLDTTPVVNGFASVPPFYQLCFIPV
How it was run: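 Luminescence, after 20 min with luciferin detection reagent, reflected CYP2C9 turnover during a 1 h NADPH-driven reaction at 37C. Enzyme-substrate mix contained 0.4% bovine serum albumin and was preincubated with compound 10 min at room temperature.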

[3] = Cytotoxicity counterscreen for inhibitors of SARS-CoV-2 cell entry (AID 1645845; calls by dose curve; also: nearly all actives have a fitted effect of over 50% in size); details: outcome: dose series up to 57.1 µM unless noted
How it was run: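 Expi293F/hACE2 cells seeded overnight; cpd pin-transferred in DMSO, 1 h preincubation, + media, 48 h 37 C 5% CO2; ATPLite 1step luminescence; normalized to cells and no cells.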

[4] = Primary qHTS to identify inhibitors of SARS-CoV-2 cell entry (AID 1645846; calls by dose curve; also: nearly all actives have a fitted effect of over 45% in size); details: activity change, negative = inhibition: at 57.1 µM (top of the series) unless noted
How it was run: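 Entry measured by luciferase signal 48 h after adding SARS-CoV-2-S pseudotyped MLV particles to HEK293-ACE2 cells preincubated 1 h with compounds. Normalisation: bald particles and spike particles.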

[5] = Confirmatory qHTS to identify inhibitors of SARS-CoV-2 cell entry (AID 1645844; calls by dose curve; also: potency is read from the fitted curve at half-maximal effect; nearly all actives have a fitted effect of over 45% in size); details: SARS-CoV-2 pseudotyped particle cell entry, luciferase
How it was run: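 HEK293-ACE2 cells (Expi293F stably expressing human ACE2) were pretreated with compounds for 1 hr at 37C, then infected with MLV-based particles carrying Wuhan-Hu-1 spike (C-terminal 19-aa truncation). Luciferase luminescence read after 48 hr; normalized to spike PP (100%) and bald PP (0%).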

SMILES: NCC(O)c1cccc(O)c1 (stereo unspecified)
- Potency [1]: inactive
- Potency [2]: inactive
- outcome [3]: inactive
- activity change, negative = inhibition [4]: -19.3%

SMILES: CN1CCC[C@@H]1Cc1c[nH]c2ccc(Nc3ncccc3[N+](=O)[O-])cc12
- Potency [1]: 3.01 µM (active)
- Potency [2]: 19 µM (active)

SMILES: CC(N)Cc1c[nH]c2ccccc12 (stereo unspecified)
- Potency [1]: 23.9 µM (active)
- Potency [2]: inactive

SMILES: OC1(c2ccc(Cl)cc2)c2ccccc2C2=NCCN21 (stereo unspecified)
- Potency [1]: 2.68 µM (active)
- Potency [2]: 15.1 µM (active)

SMILES: COC(=O)N1CCN(C(=O)Cc2ccc(Cl)c(Cl)c2)[C@@H](CN2CCCC2)C1
- Potency [1]: 4.77 µM (active)
- Potency [2]: inactive

SMILES: CC(C)[C@@H](CN1CC[C@@](C)(c2cccc(O)c2)[C@@H](C)C1)NC(=O)[C@H]1Cc2ccc(O)cc2CN1
- Potency [1]: 6.01 µM (active)
- Potency [2]: inactive

SMILES: CN(C(=O)Cc1ccccc1)C(CN1CCCC1)c1ccccc1 (stereo unspecified)
- Potency [1]: 0.0849 µM (active)

SMILES: Cn1ncnc1COc1nn2c(-c3c(F)cccc3F)nnc2cc1C1CCC1
- Potency [1]: inactive
- Potency [2]: 6.74 µM (active)

SMILES: Cc1cccc(NC(=O)N[C@@H]2N=C(c3ccccc3)c3ccccc3N(C)C2=O)c1
- Potency [1]: inactive
- Potency [2]: 12 µM (active)

SMILES: CCCCCCn1c(=O)c(C(=O)Nc2ccc(C(=O)OCCC)cc2)c(O)c2ccccc21
- Potency [1]: inactive
- Potency [2]: inactive

SMILES: COc1ccccc1CN[C@H]1C2CCN(CC2)[C@H]1C(c1ccccc1)c1ccccc1
- Potency [1]: 0.19 µM (active)
- Potency [2]: inactive

SMILES: O=C(NC(=O)c1c(F)cccc1F)Nc1ccc(Cl)c(Oc2ncc(C(F)(F)F)cc2Cl)c1
- Potency [1]: 1.51 µM (active)
- Potency [2]: 1.9 µM (active)

SMILES: O=[N+]([O-])c1cc(I)c(O)c(I)c1
- Potency [1]: inactive

SMILES: CN(C)CCc1c[nH]c2ccc(CN3CCN(C)S3(=O)=O)cc12
- Potency [2]: inactive

SMILES: COc1cc(CCNCc2ccccc2O)c(OC)cc1C#N
- Potency [1]: 1.9 µM (active)
- Potency [2]: 9.52 µM (active)

SMILES: CC(C)(C)c1cc(C(C)(C)C)c2c(c1)C(O)(C(F)(F)F)C(=O)O2 (stereo unspecified)
- Potency [1]: inactive
- Potency [2]: 21.3 µM (active)

SMILES: CCc1c(C(=O)C(N)=O)c2c(OCC(=O)OC)cccc2n1Cc1ccccc1
- Potency [1]: inactive
- Potency [2]: 13.5 µM (active)

SMILES: CCc1[nH]c2ccc(OC)cc2c1CCN(C)C
- Potency [1]: 1.9 µM (active)
- Potency [2]: inactive

SMILES: C#CC(C)(O)CC (stereo unspecified)
- Potency [1]: inactive
- Potency [2]: inactive

SMILES: O=[N+]([O-])C(Br)(CO)CO
- Potency [1]: inactive
- Potency [2]: 6.74 µM (active)
- Potency [4]: inactive

SMILES: CCOC(=O)c1ccccc1C(=O)OCC
- Potency [1]: inactive
- Potency [4]: inactive

SMILES: CCCCNCC(O)c1ccc(O)cc1 (stereo unspecified)
- Potency [1]: 9.52 µM (active)
- Potency [2]: inactive
- Potency [4]: inactive

SMILES: CC(C)(C)c1cc(O)ccc1O
- Potency [2]: 12 µM (active)

SMILES: CCCC(C)C1(CC)C(=O)NC(=O)NC1=O (stereo unspecified)
- Potency [1]: inactive
- Potency [2]: inactive

SMILES: Cc1cc(C(=O)CN2CCCC2)c(C)n1-c1ccc(F)cc1
- Potency [1]: 0.952 µM (active)
- Potency [2]: inactive

SMILES: Cc1c(Cl)cccc1S(=O)(=O)Nc1nc(CC(=O)N2CCN(C)CC2)cs1
- Potency [1]: inactive
- Potency [2]: 21.3 µM (active)

SMILES: OCCCCC#Cc1cncc(OC[C@@H]2CCN2)c1
- Potency [1]: inactive
- Potency [2]: inactive

SMILES: CC[C@H](C)[C@H]1O[C@]2(C=C[C@@H]1C)C[C@@H]1C[C@@H](C/C=C(\C)[C@@H](O[C@H]3C[C@H](OC)[C@@H](O[C@H]4C[C@H](OC)[C@@H](O)[C@H](C)O4)[C@H](C)O3)[C@@H](C)/C=C/C=C3\CO[C@@H]4[C@H](O)C(C)=C[C@@H](C(=O)O1)[C@]34O)O2
- Potency [5]: 21.5 µM (active)

SMILES: O=C1C2CC=CCC2C(=O)N1SC(Cl)(Cl)Cl (stereo unspecified)
- Potency [5]: 15.2 µM (active)

Source: PubChem BioAssay (NCATS)
